Laboratory results reported in PubChem BioAssay (NCATS).
Results filed as inconclusive are left out. The source made the active and inactive calls. Unless noted, calls follow the shape of the dose curve; as a rule, active = well fitted curve in the direction sought with a large enough effect; inconclusive = small, poorly fitted or top-dose-only effect, or another doubt; inactive = no such curve, though single readings can be large; an effect the other way counts as inactive or inconclusive.

How the values were obtained:
[1] = molecular target: Calcium and integrin-binding protein 1 (Homo sapiens) (UniProt Q99828); assay: Primary qHTS for Identification of Calcium Integrin Binding Protein 1 (CIB1) Competitor (AID 1508620);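 also: GST tagged CIB1 binding a fluorescein labelled alphaIIb integrin peptide tracer; top concentration of the series differs between compounds; % is scaled to controls: 0 for no effect and ±100 for the full control effect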
Chain of Calcium and integrin-binding protein 1 (Homo sapiens) (Q99828 whole entry, looked up): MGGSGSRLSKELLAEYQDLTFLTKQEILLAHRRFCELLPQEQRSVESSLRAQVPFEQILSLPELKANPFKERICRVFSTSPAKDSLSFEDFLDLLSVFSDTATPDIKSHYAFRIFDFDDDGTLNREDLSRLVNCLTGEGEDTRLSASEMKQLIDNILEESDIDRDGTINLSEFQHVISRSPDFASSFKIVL
How it was run: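 CIB1-GST (1 uM final) and compound incubated 15 min at room temperature before adding FITC-alphaIIb peptide tracer (100 nM final). Competition for binding read by fluorescence polarization (ex 480, em 540) after another 15 min at room temperature.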

[2] = molecular target: Rap guanine nucleotide exchange factor 3 (Homo sapiens) (UniProt O95398); assay: Confirmatory qHTS for antagonist of cAMP-regulated guanine nucleotide exchange factor 3 (EPAC1) (AID 1645880); also: nearly all actives have a fitted effect of over 55% in size; also: potency is read from the fitted curve at half-maximal effect
Chain of Rap guanine nucleotide exchange factor 3 (Homo sapiens) (O95398 whole entry, looked up): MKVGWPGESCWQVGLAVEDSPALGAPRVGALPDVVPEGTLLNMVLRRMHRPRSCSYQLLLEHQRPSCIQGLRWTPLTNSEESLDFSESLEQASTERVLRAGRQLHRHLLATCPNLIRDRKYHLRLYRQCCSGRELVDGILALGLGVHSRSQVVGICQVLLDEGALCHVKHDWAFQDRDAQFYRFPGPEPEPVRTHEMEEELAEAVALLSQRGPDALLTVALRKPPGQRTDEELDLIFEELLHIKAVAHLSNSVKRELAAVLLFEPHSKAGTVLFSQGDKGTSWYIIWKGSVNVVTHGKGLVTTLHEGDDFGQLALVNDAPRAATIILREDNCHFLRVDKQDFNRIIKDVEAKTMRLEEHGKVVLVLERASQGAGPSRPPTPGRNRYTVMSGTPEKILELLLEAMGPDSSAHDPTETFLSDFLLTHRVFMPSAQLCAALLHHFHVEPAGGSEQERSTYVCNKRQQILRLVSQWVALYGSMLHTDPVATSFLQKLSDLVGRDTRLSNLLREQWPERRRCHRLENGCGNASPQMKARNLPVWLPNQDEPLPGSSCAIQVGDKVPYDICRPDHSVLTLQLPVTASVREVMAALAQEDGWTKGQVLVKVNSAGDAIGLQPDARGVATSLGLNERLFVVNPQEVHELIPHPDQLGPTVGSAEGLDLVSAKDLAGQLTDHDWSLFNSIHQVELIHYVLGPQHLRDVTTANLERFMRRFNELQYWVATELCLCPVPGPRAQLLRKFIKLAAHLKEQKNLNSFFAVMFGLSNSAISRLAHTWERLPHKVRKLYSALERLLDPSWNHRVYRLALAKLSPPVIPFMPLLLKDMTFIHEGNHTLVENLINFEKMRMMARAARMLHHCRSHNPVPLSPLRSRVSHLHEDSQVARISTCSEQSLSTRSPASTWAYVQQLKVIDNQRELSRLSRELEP
How it was run: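 Nucleotide exchange uses 100 nM EPAC1, 250 nM RAP1B-BODIPY-GDP and 50 uM GDP, with compounds in a concentration-titration series. After 5 min at room temperature, fluorescence (480 nm ex/540 nm em) is read every 5 min for 30 min. Data are normalized to control ATA and DMSO.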

[3] = molecular target: Rap guanine nucleotide exchange factor 3 (Homo sapiens) (UniProt O95398); assay: Confirmatory qHTS for agonist of cAMP-regulated guanine nucleotide exchange factor 3 (EPAC1) (AID 1645881);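 also: EPAC1 catalysed release of BODIPY-GDP from Rap1B seen as fluorescence loss; 100% = effect of cAMP agonist control; nearly all actives have a fitted effect of over 75% in size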
[4] = molecular target: Rap guanine nucleotide exchange factor 4 (Homo sapiens) (UniProt Q8WZA2); assay: Confirmatory qHTS for antagonist of cAMP-regulated guanine nucleotide exchange factor 4 (EPAC2) (AID 1645885); also: % is scaled to controls: 0 for no effect and ±100 for the full control effect; nearly all actives have a fitted effect of over 25% in size
Chain of Rap guanine nucleotide exchange factor 4 (Homo sapiens) (Q8WZA2 whole entry, looked up): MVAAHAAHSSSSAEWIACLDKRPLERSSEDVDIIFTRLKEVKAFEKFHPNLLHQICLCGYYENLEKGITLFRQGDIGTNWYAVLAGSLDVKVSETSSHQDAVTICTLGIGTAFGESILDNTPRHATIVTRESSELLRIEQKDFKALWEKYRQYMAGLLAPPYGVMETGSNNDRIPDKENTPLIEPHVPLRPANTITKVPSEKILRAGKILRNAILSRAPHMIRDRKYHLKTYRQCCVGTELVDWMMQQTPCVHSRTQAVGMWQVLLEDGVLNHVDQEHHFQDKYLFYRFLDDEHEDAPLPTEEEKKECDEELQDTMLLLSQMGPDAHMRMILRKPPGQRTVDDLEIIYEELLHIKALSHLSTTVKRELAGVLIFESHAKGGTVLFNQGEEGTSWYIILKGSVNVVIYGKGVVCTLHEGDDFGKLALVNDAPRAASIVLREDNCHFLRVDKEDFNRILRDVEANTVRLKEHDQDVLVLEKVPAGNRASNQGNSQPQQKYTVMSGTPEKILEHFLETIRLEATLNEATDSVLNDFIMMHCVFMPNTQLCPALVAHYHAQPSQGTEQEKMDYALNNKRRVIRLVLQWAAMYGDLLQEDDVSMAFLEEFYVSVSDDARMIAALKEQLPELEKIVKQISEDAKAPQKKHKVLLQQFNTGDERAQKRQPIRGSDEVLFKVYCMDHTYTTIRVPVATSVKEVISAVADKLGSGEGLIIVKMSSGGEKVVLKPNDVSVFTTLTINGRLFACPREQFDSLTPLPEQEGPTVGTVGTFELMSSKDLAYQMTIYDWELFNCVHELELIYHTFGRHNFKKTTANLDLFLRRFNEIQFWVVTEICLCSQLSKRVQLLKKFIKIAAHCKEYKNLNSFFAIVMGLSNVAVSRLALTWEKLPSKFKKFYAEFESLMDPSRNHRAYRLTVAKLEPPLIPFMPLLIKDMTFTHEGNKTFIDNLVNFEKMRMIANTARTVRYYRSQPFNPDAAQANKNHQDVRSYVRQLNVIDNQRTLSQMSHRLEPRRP

[5] = molecular target: Rap guanine nucleotide exchange factor 3 (Homo sapiens) (UniProt O95398); assay: Counterscreen qHTS for antagonist of cAMP-regulated guanine nucleotide exchange factor 3 (EPAC1) (AID 1645888);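 also: fluorescence loss as bound BODIPY-GDP is released from Rap1B; % of control where 0% means no effect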
How it was run: (§1)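 Rap1B-BODIPY-GDP 250 nM + GDP 50 uM; cpds 7-pt, final 9.74 nM–152 uM (activator mode) or from 7.32 nM upwards (inhibitor mode); RT; FI 480/540 nm at 5 and 30 min, then ± cAMP, reread.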

[6] = molecular target: Rap guanine nucleotide exchange factor 3 (Homo sapiens) (UniProt O95398); assay: Counterscreen qHTS for agonist of cAMP-regulated guanine nucleotide exchange factor 3 (EPAC1) (AID 1645889); also: % of control where 0% means no effect; nearly all actives have a fitted effect of over 40% in size
How it was run: as §1

[7] = molecular target: Glutathione peroxidase 1 (Homo sapiens) (UniProt P07203); assay: Primary qHTS Assay for Inhibitors of Recombinant Selenoprotein Glutathione Peroxidase 1 (GPX1) (AID 1845191); also: nearly all actives have a fitted effect of over 65% in size
Chain of Glutathione peroxidase 1 (Homo sapiens) (P07203 whole entry, looked up): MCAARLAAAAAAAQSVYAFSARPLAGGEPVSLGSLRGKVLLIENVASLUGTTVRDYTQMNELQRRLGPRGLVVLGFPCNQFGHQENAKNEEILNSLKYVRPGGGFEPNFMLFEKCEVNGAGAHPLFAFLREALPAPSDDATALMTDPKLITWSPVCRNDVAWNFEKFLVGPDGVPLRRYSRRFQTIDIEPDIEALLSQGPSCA
How it was run: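 10 nM GPX1 + cpd, 30 min RT; start w/ 1 mM GSH, 0.5 mM cumene hydroperoxide, 0.5 mM NADPH, 100 nM GR, 0.01% BSA; buffer 50 mM Tris-HCl pH 7.5, 2 mM EDTA, 150 mM NaCl; Fl 340/450, 0 & 15 min.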

[8] = molecular target: Rap guanine nucleotide exchange factor 4 (Homo sapiens) (UniProt Q8WZA2); assay: Confirmatory qHTS for agonist of cAMP-regulated guanine nucleotide exchange factor 4 (EPAC2) (AID 1645884);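 also: nucleotide exchange releases bodipy-GDP from Rap1 and this lowers its fluorescence; % is scaled to controls: 0 for no effect and ±100 for the full control effect; nearly all actives have a fitted effect of over 65% in size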
[9] = qHTS for Inhibitors of Ubiquitin-specific Protease USP2a Using CHOP2 as the Reporter: Cytotox Assay (AID 652170);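 also: series mostly up to about 46 µM; plate controls were DMSO-treated cells for no effect and wells without cells for full effect; nearly all actives have a fitted effect of over 70% in size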
How it was run: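 HCT116 human colon cancer cells, 600 per well in DMEM with 10% FBS, exposed to compounds for 72 hr at 37 deg C. ATP measured by CellTiter-Glo luminescence, normalized to DMSO cells and no-cell background.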

[10] = molecular target: Ubiquitin carboxyl-terminal hydrolase 2 (Homo sapiens) (UniProt O75604); assay: qHTS for Inhibitors of Ubiquitin-specific Protease USP2a Using CHOP2 as the Reporter: K484 Substrate (AID 652173);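 also: cleavage of internally quenched K48 di-ubiquitin substrate measured as rising fluorescence over time; nearly all actives have a fitted effect of over 70% in size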; also: potency is read from the fitted curve at half-maximal effect
Chain of Ubiquitin carboxyl-terminal hydrolase 2 (Homo sapiens) (O75604 whole entry, looked up): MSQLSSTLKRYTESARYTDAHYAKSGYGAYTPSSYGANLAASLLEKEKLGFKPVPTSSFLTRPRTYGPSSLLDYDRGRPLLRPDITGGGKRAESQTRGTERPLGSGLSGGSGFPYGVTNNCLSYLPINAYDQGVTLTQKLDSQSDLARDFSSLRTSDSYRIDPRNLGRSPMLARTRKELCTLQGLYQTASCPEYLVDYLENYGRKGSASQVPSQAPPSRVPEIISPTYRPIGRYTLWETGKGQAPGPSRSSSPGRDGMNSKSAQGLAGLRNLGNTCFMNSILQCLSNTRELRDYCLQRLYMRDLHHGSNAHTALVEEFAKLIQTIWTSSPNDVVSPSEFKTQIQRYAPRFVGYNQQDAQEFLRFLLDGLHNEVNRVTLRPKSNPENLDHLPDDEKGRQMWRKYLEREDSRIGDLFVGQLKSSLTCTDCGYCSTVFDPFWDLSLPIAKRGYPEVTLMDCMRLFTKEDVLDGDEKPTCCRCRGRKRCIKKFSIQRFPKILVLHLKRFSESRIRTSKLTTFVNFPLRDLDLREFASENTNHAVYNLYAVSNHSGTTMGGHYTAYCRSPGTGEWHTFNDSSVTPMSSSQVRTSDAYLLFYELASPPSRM
How it was run: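 USP2 (dispensed at 5 nM) was pinned with compounds, then DiUb K48 internally quenched fluorescent substrate (dispensed at 100 nM) was added. The buffer was 20 mM Tris pH 8, 2 mM beta-mercaptoethanol and 0.05% CHAPS. Cleavage was read kinetically as rising fluorescence, Ex 525/Em 598.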

[11] = molecular target: Mitogen-activated protein kinase 10 (Mus musculus) (UniProt Q61831); assay: JNK3 AlphaScreen Assay (AID 530; active = well fitted curve in either direction with a large enough effect, not every such curve was filed as active;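 also: kinase came from lysate of stimulated human HepG2 cells; signal reports phosphorylation of biotinylated GST-cJun 1-79 at Ser73 with 10 µM ATP; series mostly up to about 57 µM; % is scaled to controls: 0 for no effect and ±100 for the full control effect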)
How it was run: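 Room-temperature AlphaScreen kinase assay; pre-activated HepG2 lysate as JNK3 source, biotin-GST-cJun(1-79) substrate, 10 uM ATP, compound 15 min preincubation.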

[12] = qHTS for Inhibitors of Ubiquitin-specific Protease USP2a Using CHOP2 as the Reporter: K633 Counterscreen (AID 652168); also: series mostly up to about 57 µM; % of control where 0% means no effect
How it was run: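 Cell-free interference counterscreen without USP2a: compounds pinned into enzyme-free buffer (20 mM Tris pH 8, 2 mM beta-mercaptoethanol, 0.05% Chaps), then DiUb K48-4IQF substrate added (100 nM stock); fluorescence read kinetically, Ex 525/Em 598.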

O=C(CSc1nc2ccccc2n1CCc1ccccc1)c1ccc(O)c(O)c1
active: Potency [2] 6.01 µM
inactive: Potency [1] | outcome [3] | Potency [4] | outcome [5] | outcome [6]

CC(C)(C)n1nc(Cc2cccc([N+](=O)[O-])c2)c2c(N)ncnc21
inactive: Potency [1] | Potency [7]

Nc1ncnc2c1C(c1ccccc1)c1c(ccc3ccccc13)O2 (stereo unspecified)
inactive: Potency [1] | outcome [3] | outcome [8] | Potency [4] | outcome [5]

CN(C(=O)c1cn2c(-c3ccc(C(F)(F)F)cc3)cnc2cn1)c1ccc(C#N)cc1
inactive: Potency [1] | Potency [7]

CC(=O)NS(=O)(=O)c1ccc(NC(=O)c2cc(-c3ccc(C)c(C)c3)nc3ccccc23)cc1
active: Potency [10] 12.2 µM | Potency [2] 44.7 µM
inactive: Potency [9] | Potency [1] | outcome [3] | activation [8] 5.88% [at 17.1 µM] | activity change, negative = inhibition [4] -11.1% [at 12.7 µM] | outcome [5]

CCC(=O)NC(c1cc(Cl)c2ccccc2c1O)C(C)C (stereo unspecified)
inactive: Potency [1] | outcome [3] | outcome [8] | Potency [4] | outcome [5] | outcome [6]

CC(=O)c1ccc(N2CCN(S(=O)(=O)c3ccc4c(c3)C(Cl)(Cl)C(=O)N4)CC2)cc1
active: Potency [2] 26.9 µM
inactive: Potency [1] | outcome [3] | outcome [5]

CCCn1c(C)nc2c(NCCCN(CCO)CCO)nc(C)nc21
inactive: outcome [11] | Potency [1]

O=C(CCc1ccccc1)Nc1ccc(S(=O)(=O)Nc2nccs2)cc1
inactive: outcome [12] | Potency [9] | Potency [10] | Potency [1] | Potency [2] | outcome [3] | activation [8] 9.99% [at 17.1 µM] | activity change, negative = inhibition [4] 1.51% [at 12.7 µM] | activation [6] 9.8% [at 30.8 µM]

Cc1noc(CN(C)c2ncnc3ccc(-c4ccc5c(c4)OCO5)cc23)n1
inactive: Potency [1] | Potency [7]

CCC(=O)NC(c1cccs1)c1cc(Cl)c2cccnc2c1O (stereo unspecified)
inactive: Potency [1] | Potency [2] | outcome [3] | outcome [8] | outcome [5] | outcome [6]

COc1ccc(N2C(=O)c3ccccc3C2=O)cc1
inactive: Potency [1] | Potency [2] | outcome [3] | outcome [8] | Potency [4] | outcome [5] | outcome [6]

Cc1ccc(NS(=O)(=O)c2ccc3c(c2)CCC(=O)N3)cc1C
inactive: Potency [1] | Potency [7]

CC(=O)NC(c1ccco1)c1cc(Cl)c2ccccc2c1O (stereo unspecified)
inactive: Potency [1] | Potency [2] | outcome [3] | activation [8] 3.62% [at 17.1 µM] | outcome [5]
